In the supplement of paper PMC4723716:
± gives the uncertainty stated by the source. In all, about 9,900 compounds were measured (“viability index relative to DMSO control”: median about 1, lowest 2% from about 0.85 on). Only a selection was taken, and the lowest values are over-represented in it overall.

Test system: Plasmodium falciparum NF54 stage V gametocytes
Assay: viability index relative to DMSO control (fraction); higher = less gametocyte killing
Settings: 2.5 µM, incubation time: 72 h
Summary of the method: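 In 1,536-well plates, 10 µl of serum-free medium holding P. falciparum NF54 stage V gametocytes (0.75% gametocytemia, 1.25% hematocrit) received compound at 2.5 µM for 72 hr at 37°C in low oxygen. After one to two hours with 3 µl of 2.5 µM MitoTracker Red CMXRos containing 0.13% saponin, red particles of 20–70 µm2 were counted in a single field per well. Viability index is reported as the particle count over the plate mean of wells treated with solvent only.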

[1] = library set: Broad Institute DOS

Compound | viability index (library set: Broad Institute Blood Stage) | viability index [1]
C/C=C/c1ccc2c(c1)[C@@H]1[C@@H](CCN1C(=O)C1CCCC1)[C@H](CO)N2 | – | 1.06 ± 0.045
OC[C@H]1[C@@H](c2ccc(-c3ccc(F)cc3)cc2)[C@@H]2CN(CCC(F)(F)F)CCCCN12 | 0.959 ± 0.057 | –
COCC(=O)NC[C@@H]1[C@H](c2ccccc2)[C@H](CO)N1C(=O)c1ccccc1 | – | 0.986 ± 0.17
CO[C@H]1CN(C)C(=O)c2cc(NC(=O)c3cnccn3)ccc2OC[C@H](C)NC[C@H]1C | – | 1.09 ± 0.041
COc1ccc2c3c([C@@H](CO)N(Cc4cc(OC)cc(OC)c4)C[C@]33CN(C3)C(=O)CN3CCOCC3)n(C)c2c1 | – | 0.879 ± 0.02
C[C@H](CO)N1C[C@H](C)[C@@H](CN(C)C(=O)Nc2ccccc2F)Oc2cc(Br)ccc2S1(=O)=O | – | 1.01 ± 0.02
Cc1ccccc1S(=O)(=O)N1C[C@@H]2N[C@H](C1)[C@@H]2c1ccc(/C=C/c2ccccc2)cc1 | – | 0.771 ± 0.028
CCCNC(=O)Nc1ccc2c(c1)OC[C@@H](C)N(C(=O)C1CCOCC1)C[C@H](C)[C@H](OC)CN(C)C2=O | – | 0.996 ± 0.052
O=C(Nc1ccc(F)cc1)N1CC(=O)N2[C@H](CO)[C@H](c3ccc(C#Cc4cccnc4)cc3)[C@@H]2C1 | – | 1.028 ± 0.0039
COc1ccc(cc1)S(=O)(=O)N1C[C@@]2(C1)CN([C@@H](CO)c1c2c2ccc(OC)cc2n1C)C(=O)CN(C)C | – | 0.95 ± 0.059
C[C@@H]1CN([C@H](C)CO)C(=O)c2ccccc2-c2ccccc2CO[C@@H]1CN(C)Cc1cccc(C(=O)O)c1 | – | 0.958 ± 0.11
COc1cccc(C#Cc2ccc([C@@H]3[C@H](CO)N4C(=O)CN(C(=O)Cc5cccnc5)C[C@@H]34)cc2)c1 | – | 0.904 ± 0.094
O=C(N[C@@H]1C=C[C@@H](CC(=O)N2CCN(c3ccccc3)CC2)O[C@@H]1CO)c1ccccc1 | – | 1.11 ± 0.12
COc1ccc(CNC(=O)C[C@H]2CC[C@H](NC(=O)CN(C)C)[C@@H](CO)O2)cc1 | – | 1.1 ± 0.008
O=C(C[C@H]1CC[C@H](NC(=O)C2CC2)[C@@H](CO)O1)Nc1ccccc1 | – | 0.981 ± 0.031
COc1ccc(NC(=O)N(C)C[C@H]2Oc3ccc(NC(=O)Nc4cccc5ccccc45)cc3CC(=O)N([C@H](C)CO)C[C@@H]2C)cc1 | – | 0.968 ± 0.027
COc1ccc(CN(C)C[C@@H]2OCc3cnnn3CCCC(=O)N([C@@H](C)CO)C[C@@H]2C)cc1 | – | 1.012 ± 0.0093
COc1ccc(S(=O)(=O)Nc2ccc3c(c2)C(=O)N([C@H](C)CO)C[C@@H](C)[C@H](CN(C)S(=O)(=O)c2ccc(Cl)cc2)OCCCC[C@H](C)O3)cc1 | – | 0.823 ± 0.033
COc1ccc2c3c([C@@H](CO)N(C[C@]33CN(C3)C(=O)Nc3cccc(F)c3)C(=O)C3CCOCC3)n(C)c2c1 | – | 1.06 ± 0.05

Compound | viability index (library set: Broad Institute Blood Stage) | viability index [1]
CC(=O)NC[C@H]1[C@@H](c2ccc(C#Cc3ccccc3F)cc2)[C@@H](CO)N1C(C)=O | – | 1.05 ± 0.002
COc1ccc(S(=O)(=O)Nc2ccc3c(c2)C(=O)N([C@@H](C)CO)C[C@@H](C)[C@H](CN(C)S(=O)(=O)c2ccc(Cl)cc2)OCCCC[C@H](C)O3)cc1 | – | 0.9073 ± 0.0032
O=C(c1cnccn1)N1CC(=O)N2[C@H](CO)[C@@H](c3ccc(-c4cccc(F)c4)cc3)[C@@H]2C1 | – | 0.99 ± 0.047
O=C(CN1CCOCC1)N1CC(=O)N2[C@H](C1)[C@H](c1ccc(C3=CCCCC3)cc1)[C@@H]2CO | – | 1.02 ± 0.035
COc1ccccc1C#Cc1ccc([C@H]2[C@@H](C#N)N(C(=O)C3CCC3)[C@H]2CO)cc1 | – | 0.846 ± 0.07
Cc1ccc(S(=O)(=O)N(C)C[C@H]2Oc3cc(C#CC4CCCC4)ccc3S(=O)(=O)N([C@@H](C)CO)C[C@@H]2C)cc1 | – | 0.705 ± 0.12
C/C=C/c1ccc([C@H]2[C@H](CO)N(S(C)(=O)=O)[C@H]2CNCC2CCC2)cc1 | – | 0.688 ± 0.08
C[C@@H]1CN([C@@H](C)CO)C(=O)c2ccccc2-c2ccccc2CO[C@H]1CN(C)C(=O)c1cc(Cl)cc(Cl)c1 | – | 0.937 ± 0.19
C[C@@H]1CN([C@H](C)CO)C(=O)c2cccc(NC(=O)NC3CCCCC3)c2O[C@@H]1CN(C)Cc1ccc(C(F)(F)F)cc1 | – | 0.977 ± 0.071
O=C(Nc1ccccc1F)N1CC(=O)N2[C@@H](CO)[C@H](c3ccc(-c4cccnc4)cc3)[C@@H]2C1 | – | 1.08 ± 0.028
C[C@@H]1CN([C@H](C)CO)C(=O)c2cccc(NC(=O)c3nc4ccccc4s3)c2O[C@H]1CN(C)C(=O)Nc1ccc2c(c1)OCO2 | – | 0.9047 ± 0.0069
O=C(O)C[C@H]1C[C@H]2c3cc(NC(=O)Nc4ccc(C(F)(F)F)cc4)ccc3O[C@H]2[C@@H](CO)O1 | – | 1.06 ± 0.041
COc1ccc(NC(=O)N2C[C@@]3(C2)CN([C@@H](CO)c2[nH]c4cc(OC)ccc4c32)C(C)=O)cc1 | – | 1.01 ± 0.1
N#C[C@H]1[C@@H](c2ccccc2)[C@@H](CO)N1C(=O)c1ccc2c(c1)OCO2 | – | 1.08 ± 0.022
C[C@H](CO)N1C[C@H](C)[C@H](CN(C)C(=O)Nc2cccc3ccccc23)Oc2ncccc2C1=O | – | 0.826 ± 0.021
CC(C)C#Cc1ccc([C@@H]2[C@@H](CO)N3C(=O)CN(C(=O)Cc4ccccc4)C[C@H]23)cc1 | – | 1.04 ± 0.039
CCc1nc(N2[C@@H](C#N)[C@@H](c3ccccc3-c3ccccc3C)[C@@H]2CO)sc1C | – | 1.08 ± 0.12
CO[C@H]1CC[C@@H]2CCOc3c(C#N)cccc3C(=O)N(C)C[C@@H](OC)[C@@H](C)C(=O)N(C)C[C@@H]1O2 | – | 1 ± 0.023
